The full ranking holds about 39,000 sequences; the median of “fluorescence intensity (a.u.)” is about 4,300, and the highest 2% start at about 39,000. For the sample, the highest values were picked, then their nearest neighbours and some sequences at random.
target: T1, OsSMF1 (Oryza sativa, UniProt Q6ZLB0 1-436); experiment: protein-binding microarray (RPBM); PBS, 2% BSA, 51.3 ng/ul salmon testes DNA, 50 uM zinc acetate, 200 nM TF, 25 C, 1 h; high values mean tight binding; settings: protein: recombinant; tags: N-terminal polyhistidine and DsRed monomer fusion (pET32a); chain copies: 2; label: CyDye5-dUTP incorporated in the synthesized complementary strand; 3' TTTTT single-stranded linker to array surface; dsDNA, one strand shown
T1 sequence: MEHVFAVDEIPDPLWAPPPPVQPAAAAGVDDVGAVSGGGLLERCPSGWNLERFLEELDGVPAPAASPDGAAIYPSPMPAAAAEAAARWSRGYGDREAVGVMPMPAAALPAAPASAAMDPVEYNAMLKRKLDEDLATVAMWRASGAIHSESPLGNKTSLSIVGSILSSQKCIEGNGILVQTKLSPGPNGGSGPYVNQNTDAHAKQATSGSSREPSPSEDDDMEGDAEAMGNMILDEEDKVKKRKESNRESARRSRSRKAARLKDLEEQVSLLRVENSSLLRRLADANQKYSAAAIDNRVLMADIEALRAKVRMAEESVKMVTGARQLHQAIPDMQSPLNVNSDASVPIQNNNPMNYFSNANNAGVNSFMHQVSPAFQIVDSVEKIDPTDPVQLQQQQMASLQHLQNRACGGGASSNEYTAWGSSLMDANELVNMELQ
Method in brief: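 Binding signal is reported as fluorescence intensity per feature (arbitrary units) from an Axon 4000B scanner. Incubation used 200 nM of each Ni–NTA-purified, N-terminally polyhistidine- and DsRed-fused transcription factor from E. coli BL21-CodonPlus on a double-stranded custom Agilent array for 1 h at 25 °C, with 50 µM zinc acetate in the buffer, followed by washing.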

Sequence	binding signal
TAGTAGATAGCTTTGCTCTCTCTCTTCATTTAATATATTCCGGAGTCACCTAGTGCAG	4540 fluorescence intensity (a.u.)
AAACACACTGACACGCATTCGGCCCGTTCCCTCGATGCGTCGGAGTCACCTAGTGCAG	5340 fluorescence intensity (a.u.)
GAGGGGATGACGGTGGTCTCGGCAGCGGATGACGGCGGCGCGGAGTCACCTAGTGCAG	4490 fluorescence intensity (a.u.)
AATCTCACCCATCCACGTGTCCCCAGATCTCATCCCCATCCGGAGTCACCTAGTGCAG	18700 fluorescence intensity (a.u.)
TCACTTCTCTCCTCCACATGTGCATACAACTGACTTATAACGGAGTCACCTAGTGCAG	4660 fluorescence intensity (a.u.)
GGTTTTGGAGAGCGGTTTCACTGACGTGGCAGTGTTGACCCGGAGTCACCTAGTGCAG	22900 fluorescence intensity (a.u.)
CAACCAATCAATCACATACGTGGACAACTGCAGAAAATGCCGGAGTCACCTAGTGCAG	5610 fluorescence intensity (a.u.)
TATATATATATATATATATAAAGTGTATGACATGTGATCACGGAGTCACCTAGTGCAG	3970 fluorescence intensity (a.u.)
TAGTAGTACTATGTAACCGGTACAGTCACCAAAACAGGGTCGGAGTCACCTAGTGCAG	5260 fluorescence intensity (a.u.)
TCTGATATGGCATTGACGTGACACTTACGTGGCAATTCGACGGAGTCACCTAGTGCAG	12500 fluorescence intensity (a.u.)
CACACCCTTACTGTAGCTATCACTGCACAAAGCCAAAACCCGGAGTCACCTAGTGCAG	43600 fluorescence intensity (a.u.)
GGCAGCTTGGTGCGGGAGAGAGGCGGCGGCGAAGGGGAGACGGAGTCACCTAGTGCAG	41900 fluorescence intensity (a.u.)
GCGTGGGGCGCCGGTGGCGGAGGGTGGGGACGACAACCAGCGGAGTCACCTAGTGCAG	65500 fluorescence intensity (a.u.)
ATTTATATTTTAAAATATACTTTTATATGACACTAATTTTCGGAGTCACCTAGTGCAG	3170 fluorescence intensity (a.u.)
TAGAATTGTCAAGTCAATGCCACGTGGGACAAAGACCTAGCGGAGTCACCTAGTGCAG	17900 fluorescence intensity (a.u.)
ATACAAAACTAGAAACAAGACATACCAACATCACAACATGCGGAGTCACCTAGTGCAG	26100 fluorescence intensity (a.u.)
AATAAACCATGGTGTTTGTATTGGTGTGTTGGTGACTACGCGGAGTCACCTAGTGCAG	3880 fluorescence intensity (a.u.)
ACACGGATCGAACCCCTCCTCCCCGCCACGTCACCGATCCCGGAGTCACCTAGTGCAG	38700 fluorescence intensity (a.u.)
TCTGTAGTAGTCATCATCACCTAGGTGCCTACCCTTTTGACGGAGTCACCTAGTGCAG	3280 fluorescence intensity (a.u.)
TCACACCCCATCTATGTTGTCGCTCCACATAGGCTAGGCCCGGAGTCACCTAGTGCAG	3260 fluorescence intensity (a.u.)
GTGTGGGGCCACGTCACAGTGGGCCCCATATGTCGGTGGGCGGAGTCACCTAGTGCAG	12700 fluorescence intensity (a.u.)

Sequence	binding signal
CGTGCGGCGGATCGTGGTGGACGCGAGCGGCGGCGGCGACCGGAGTCACCTAGTGCAG	3440 fluorescence intensity (a.u.)
CGTCCGTGCGAATGATTGCATCTGCGCGAGCGACGCCGTTCGGAGTCACCTAGTGCAG	3430 fluorescence intensity (a.u.)
ACCACCACCACCACCATCGCACTCCCAACTCCCAAGCCGCCGGAGTCACCTAGTGCAG	3760 fluorescence intensity (a.u.)
TAGTACCAAAGTATTTGTGTGTCACTATGATGTCCTGCCTCGGAGTCACCTAGTGCAG	6010 fluorescence intensity (a.u.)
CGCCGCCACAACCGCGCGCCGTCACCGCCGCGTGCCGTCACGGAGTCACCTAGTGCAG	5070 fluorescence intensity (a.u.)
ACCTAAACGAGCCAACACGCACGCTCATCGCATCTTTGCGCGGAGTCACCTAGTGCAG	3810 fluorescence intensity (a.u.)
TTACTGCTACCTCCACTTCATGTTATAAGTTGTTTTACCTCGGAGTCACCTAGTGCAG	3480 fluorescence intensity (a.u.)
TCTCCACTTCAGAGACGGTCCCACCTGTCATCCGCTCATACGGAGTCACCTAGTGCAG	4680 fluorescence intensity (a.u.)
TTGTCGCAGGTTGCTGACTGTTCCTCGAGGGAGTTCTCGGCGGAGTCACCTAGTGCAG	6980 fluorescence intensity (a.u.)
CGAACCGATGGTTGTGATTGTACGTGTCTACCTGATACGTCGGAGTCACCTAGTGCAG	5940 fluorescence intensity (a.u.)
ATGTGACTACCACCTCTAAATTTATCTATTTTATTCACTCCGGAGTCACCTAGTGCAG	18600 fluorescence intensity (a.u.)
CAAACAAGCCACGTAGATGCCACGTCATCCAAAACCGCCTCGGAGTCACCTAGTGCAG	29600 fluorescence intensity (a.u.)
AAGAAAATCTCCTGTCTCAGTCTCCTCCGCTCCTTGCGCCCGGAGTCACCTAGTGCAG	54400 fluorescence intensity (a.u.)
GCTGCTCTCTCTCTCTCTCTCTCCCATCTCGTCCTCGCTTCGGAGTCACCTAGTGCAG	19400 fluorescence intensity (a.u.)
CTGCACATAATAACGTGGATGAATCTTAAACGTCCATTTACGGAGTCACCTAGTGCAG	47100 fluorescence intensity (a.u.)
TTTTCATAAATGCTCCTTTGAAACAAATGATTTTACCCTACGGAGTCACCTAGTGCAG	43000 fluorescence intensity (a.u.)
CACCACCCTAAATGGAATAAGAAAATTCTTATTTGTGAATCGGAGTCACCTAGTGCAG	3440 fluorescence intensity (a.u.)
AGATCAGCAAGCGAACTGAATTTAATCAAATGTACTAGTACGGAGTCACCTAGTGCAG	23000 fluorescence intensity (a.u.)
TTGGACAAATCATTTGGCAAAATTTCAAAGTTTTGAATCTCGGAGTCACCTAGTGCAG	28600 fluorescence intensity (a.u.)
GCGGCCTATTGTTAGCGAGGAGTCACCCAGATTCTTCTCCCGGAGTCACCTAGTGCAG	6870 fluorescence intensity (a.u.)
TAGCTCGTACTCCTACATCGTAGCCACCGCGCCTCCCATGCGGAGTCACCTAGTGCAG	3640 fluorescence intensity (a.u.)

Sequence	binding signal
AAGAGACCTGTTTATTAGCGTCACTGACAGTCGTTGTCACCGGAGTCACCTAGTGCAG	3660 fluorescence intensity (a.u.)
TCAAATTGTCACATAAGCGTCATGTCAATGCCACGTCAGACGGAGTCACCTAGTGCAG	27200 fluorescence intensity (a.u.)
AGATTAAGGAGTCCTCCATCTATATAATCCAATCTATCTCCGGAGTCACCTAGTGCAG	21400 fluorescence intensity (a.u.)
TATGAAAGTTTTCGATGTGATGTAATGTGATGGAAAGTTACGGAGTCACCTAGTGCAG	3140 fluorescence intensity (a.u.)
CCCAGGGAGGCCAAACTACAAAGGCGATGCTTTCTACACACGGAGTCACCTAGTGCAG	41500 fluorescence intensity (a.u.)
GGATGATGTGACTTAATAACAGAAGAGAGAAATAATATTACGGAGTCACCTAGTGCAG	40600 fluorescence intensity (a.u.)
TTAATGATTTTATTTGAATGGATCAGGGTCCAATTTGCTGCGGAGTCACCTAGTGCAG	55800 fluorescence intensity (a.u.)
CACCTCCCCTTCCCATCCCAACCGGCCAACCCTCCCCACCCGGAGTCACCTAGTGCAG	13900 fluorescence intensity (a.u.)
AAATTGAGTTGAAAATTTTCAAATCTCGACTTGAAAGTTTCGGAGTCACCTAGTGCAG	21800 fluorescence intensity (a.u.)
CAAAGGAACACATCTGGGTCATCAGACAACTCAATAGAGTCGGAGTCACCTAGTGCAG	43000 fluorescence intensity (a.u.)
TTAATCACTTCTCAAACTTTTAATGCAATGACTTGTGAACCGGAGTCACCTAGTGCAG	3420 fluorescence intensity (a.u.)
TTGGGCGGCGGTGCGGGGAGGCTGAGGGGCGGCGCCGGCGCGGAGTCACCTAGTGCAG	3580 fluorescence intensity (a.u.)
CTCCAAATTAGTATCCAAACATCCGATGTGACATGGACTTCGGAGTCACCTAGTGCAG	4370 fluorescence intensity (a.u.)
TATATAACCTAAAATGGAGGAAGTAGGAAATATGTAATTCCGGAGTCACCTAGTGCAG	4630 fluorescence intensity (a.u.)
TTGGTAGGTTCGACCTACTAGATTGTTGTTGATAATATAACGGAGTCACCTAGTGCAG	51700 fluorescence intensity (a.u.)
CGACGCCGCCGAGATCGCCGTCACCCGAATCCTGCGACGCCGGAGTCACCTAGTGCAG	3580 fluorescence intensity (a.u.)
CACCAGGCACCGACTGCCGTAGTGTCACCGGCCACAGTGCCGGAGTCACCTAGTGCAG	3220 fluorescence intensity (a.u.)
ACCGAGTCCACGGAGCAGTGAGAGAGCCAGGCAGCCAGTGCGGAGTCACCTAGTGCAG	3960 fluorescence intensity (a.u.)
TCTGAGTTACTTCCAAGTTGACTAGTTACCTCTTACTACCCGGAGTCACCTAGTGCAG	3260 fluorescence intensity (a.u.)
GAGATCGAACATCGATGCAGCCCCGCGTCAGGTGCCAAGTCGGAGTCACCTAGTGCAG	3510 fluorescence intensity (a.u.)
TTATTAGCAACCACCGTCACATATAAATTAATATGTGCCGCGGAGTCACCTAGTGCAG	3710 fluorescence intensity (a.u.)

Sequence	binding signal
CGAATCTTTTGAGCCTAATTAATCTATCATTAGCACATGTCGGAGTCACCTAGTGCAG	3170 fluorescence intensity (a.u.)
GGAAAGAGAAGAGAGGAAAGAGAGATGACGTGGACACCTGCGGAGTCACCTAGTGCAG	21100 fluorescence intensity (a.u.)
AGGGTTATAATTAGATGGGTAGTGGAGGTAGGTAAGAAAACGGAGTCACCTAGTGCAG	4130 fluorescence intensity (a.u.)
TCTTCTGAATGCTCACAATGACGCCATCCTCATCAGCCGCCGGAGTCACCTAGTGCAG	4480 fluorescence intensity (a.u.)
TGTGACCCATTCTAATACAATAAATCTGGACATGTGTACTCGGAGTCACCTAGTGCAG	3630 fluorescence intensity (a.u.)
GAATTTATGGTTGAATACTTAACTTAAAATCCAAGGAACCCGGAGTCACCTAGTGCAG	3220 fluorescence intensity (a.u.)
TGCAGCAGGAGATCGATCGATCGATCGATCCAACCGAATGCGGAGTCACCTAGTGCAG	3260 fluorescence intensity (a.u.)
TTGGAATGCTGAAATTATTAGGGGACTATTCAAATTGATGCGGAGTCACCTAGTGCAG	39200 fluorescence intensity (a.u.)
AGAGCCGAGGCCCGAATTCCTCCGGTCCTCCTCGTGACCCCGGAGTCACCTAGTGCAG	15400 fluorescence intensity (a.u.)
GCAGACGGCGCGGTCGACCCACCGTCTGCCACGTCAGCTTCGGAGTCACCTAGTGCAG	37200 fluorescence intensity (a.u.)
TTTAATTCAAATGCCACCTAAGCACCACGTCAGCGAAACCCGGAGTCACCTAGTGCAG	42600 fluorescence intensity (a.u.)
AAGTAAATGTAGATAAGGCCGTGTAATAAAGGTTGCTAGTCGGAGTCACCTAGTGCAG	56800 fluorescence intensity (a.u.)
TCGGCGCCGCGCCGCGCCACGGAGGGTGTCACGAGACCGCCGGAGTCACCTAGTGCAG	4790 fluorescence intensity (a.u.)
TACTCTGCCAATCTAAATTAATGATGTATGATATGGTCTCCGGAGTCACCTAGTGCAG	4340 fluorescence intensity (a.u.)
TAGGTTAGTGGTGGCTGGGTCGTCACGTCATTGCATTGCACGGAGTCACCTAGTGCAG	3270 fluorescence intensity (a.u.)
CAGGCCAGAACAACTGCTCGGCCCGATAGGAGGGCCTACTCGGAGTCACCTAGTGCAG	55800 fluorescence intensity (a.u.)
ACTCGTGGAGCCGGTGATGACGTGCCCAAGCTAGAGACAGCGGAGTCACCTAGTGCAG	7230 fluorescence intensity (a.u.)
TCTCCCCAGATTTCCCCTTCCATTCCGCCTCCCGATCGCTCGGAGTCACCTAGTGCAG	43300 fluorescence intensity (a.u.)
ACACTAGTAACAAAACTTGGCAATTTGGCATTTGGCATTTCGGAGTCACCTAGTGCAG	3300 fluorescence intensity (a.u.)
TCCGTGACACCGTGACAGCGTGGACGTTCATAACCTTCCACGGAGTCACCTAGTGCAG	9010 fluorescence intensity (a.u.)
TTATTGCAAAATAGAAGGATGACGCCACGACGGCCGCTGCCGGAGTCACCTAGTGCAG	3330 fluorescence intensity (a.u.)
